Screening data from PubChem BioAssay.
An excerpt weighted towards active compounds, which were near 15% of everything screened.
HCV inhibitor = inhibitors of hepatitis C virus infection; Huh7.5.1 HCVcc-Cre infection, luciferase reporter, 44 h; Potency, µM (doses to about 41.8 µM), for inactives: at the highest dose activity change, negative = inhibition, usual class: inhibitors; 340,000 tested, 3.4% active; AID 651820; also: potency is read from the fitted curve at half-maximal effect; % is scaled to controls: 0 for no effect and ±100 for the full control effect
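Cells seeded at 1,000/well and cultured 4 h, then compounds added followed by HCVcc-Cre virus (~0.5 moi). After 44 h further culture, luciferase substrate was added, plates held 15 min at room temperature, and luminescence read for 15 sec.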
Sm TGR block = blocks Schistosoma mansoni thioredoxin glutathione reductase | Q962Y6 | purified TGR, DTNB reduction, TNB absorbance 405 nm | Potency, µM (doses to about 114 µM), without a hit: at the highest dose activity change, negative = inhibition, usual class: inhibitors | 360,000 tested, 3% active | AID 485364; also: potency is read from the fitted curve at half-maximal effect; % is scaled to controls: 0 for no effect and ±100 for the full control effect; nearly all actives have a fitted effect of over 60% in size
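TGR 20 nM + NADPH 100 uM (dispensed conc.), cpd preinc 15 min RT; start with NADPH (500 uM addition) then DTNB (15 mM addition). Kinetic TNB absorbance, 405 nm filter. Four-parameter Hill fit across titration.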
SARS PLpro yeast = SARS-CoV PLP inhibition in yeast | Potency, µM (highest dose often 32.9 µM), for the others: top-dose activity, positive = growth rescue, most hits filed as activators | 330,000 tested, 0.19% active | S. cerevisiae expressing SARS-CoV PLpro, growth rescue; calls by dose curve; also: potency is read from the fitted curve at half-maximal effect; 0% is about no effect; nearly all actives have a fitted effect of over 55% in size
Pf growth 96h = P. falciparum growth inhibition at 96 hour, primary screen for plastid delayed-death inhibitors; Potency, µM (highest dose often 28.7 µM), inactives show at the top dose activity change, negative = inhibition, most hits filed as inhibitors; 320,000 tested, 6.9% active; P. falciparum luciferase reporter growth, 96 h; also: potency is read from the fitted curve at half-maximal effect; % is scaled to controls: 0 for no effect and ±100 for the full control effect
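Infected RBCs, 2% Hct / 0.05% parasitemia final; luciferase-reporter P. falciparum; cpd 96 h, 37 C, 5% CO2; luciferase detection reagent; luminescence.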
Pf growth 48h = P. falciparum growth inhibition at 48 hours (one generation) | 310,000 tested, 5.9% active | P. falciparum luciferase growth in erythrocytes, 48 h | Potency, µM (top dose mostly 28.7 µM), for inactives: at the top dose activity change, negative = inhibition, hits mostly inhibitors; also: potency is read from the fitted curve at half-maximal effect; % is scaled to controls: 0 for no effect and ±100 for the full control effect
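Luminescence readout; reporter = integrated firefly luciferase in P. falciparum. RBC culture at 2% hematocrit, 0.1% parasitemia final, 37 C/5% CO2; decreased signal taken as growth inhibition.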
HCMV inh = blocks human cytomegalovirus replication. HFF cells, HCMV-luciferase reporter, 72 h; hits give low values. activity change, negative = inhibition, % at 57.5 µM. 410,000 tested, 4.5% active. AID 1259415; in the data active = activity change below about -60%; inconclusive = no clear call, values can overlap the other calls; inactive = above about -39%; also: % is scaled to controls: 0 for no effect and ±100 for the full control effect
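HFF cells seeded 16 h at 37C, treated with compounds, infected with luciferase-reporter HCMV at MOI 1 PFU/cell; luciferase read at 72 h post infection, normalized to buffer-only and Salinomycin controls.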
* marks the source's active call; other numbers are inactive results; [ ] = dose if it differs, or a comment. Unless noted, calls follow the shape of the dose curve; as a rule, active = well fitted curve in the direction sought with a large enough effect; inconclusive = small, poorly fitted or top-dose-only effect, or another doubt; inactive = no such curve, though single readings can be large; an effect the other way counts as inactive or inconclusive.

CCSc1nnc(-c2ccccc2N=Cc2c(C)[nH]n(-c3ccccc3)c2=O)c(=O)[nH]1 was read as HCV inhibitor inconclusive, Sm TGR block 4.9%, SARS PLpro yeast 7.3%, Pf growth 96h inconclusive, Pf growth 48h -2.6% and HCMV inh -17.5.
Screening COc1ccc(-c2[nH]c(-c3ccc4c(c3)OCO4)nc2-c2ccccc2)cc1 returned HCV inhibitor inconclusive, Sm TGR block 6.7%, SARS PLpro yeast -30.9%, Pf growth 96h inconclusive, Pf growth 48h inconclusive and HCMV inh -29.8.
`C=CCNc1nc(NCc2ccccc2)c(C#N)c2c1CN(C)CC2` gave HCV inhibitor 17.8µM*, Sm TGR block -2.2%, SARS PLpro yeast -3.2%, Pf growth 96h 26.6%, Pf growth 48h inconclusive and HCMV inh -30.0.
For CCN(C(=O)C12CC3CC(CC(C3)C1)C2)C1CCS(=O)(=O)C1 (stereo unspecified) the results were HCV inhibitor 18.3%, Sm TGR block 1.9%, SARS PLpro yeast -3.8%, Pf growth 96h -1.0%, Pf growth 48h -4.2% and HCMV inh -24.0.
Screening COCCNC(=S)NN=C1CCC(c2ccccc2)CC1 (stereo unspecified) returned HCV inhibitor 12.1%, Sm TGR block -25.5%, SARS PLpro yeast 9.8%, Pf growth 96h inconclusive, Pf growth 48h 16.2% and HCMV inh inconclusive.
Screening CCN(C(=O)c1cc2c(=O)n3cccc(C)c3nc2n1CCCOC)C1CCCCC1 returned HCV inhibitor inconclusive, Sm TGR block -10.1%, SARS PLpro yeast -8.3%, Pf growth 96h 9.28µM*, Pf growth 48h inconclusive and HCMV inh inconclusive.
For CCCn1ncc(CN2CCN(Cc3ccc(C)o3)C(CCO)C2)c1C (stereo unspecified) the results were HCV inhibitor inconclusive, Sm TGR block inconclusive, SARS PLpro yeast -1.8%, Pf growth 96h 8.1%, Pf growth 48h -3.9% and HCMV inh -11.7.
`Cc1[nH]nc2c1C(c1cccnc1)N(c1ccc(Br)cc1)C2=O` (stereo unspecified) gave HCV inhibitor 18.3%, Sm TGR block 1.7%, SARS PLpro yeast 29.7%, Pf growth 96h inconclusive, Pf growth 48h -3.2% and HCMV inh 12.6.
For Cc1cc(C)cc(NC(=S)NCC2CCN(C(C)c3ccccc3)C2)c1 (stereo unspecified) the results were HCV inhibitor -19.4%, Sm TGR block inconclusive, SARS PLpro yeast -2.1%, Pf growth 96h 5.22µM*, Pf growth 48h inconclusive and HCMV inh -32.6.
Cn1nnnc1Sc1ncnc2scc(-c3ccc(Cl)cc3)c12 was read as Sm TGR block -24.0%, SARS PLpro yeast -2.9%, Pf growth 96h 3.7µM*, Pf growth 48h 6.57µM* and HCMV inh -98.1*.
For COC(=O)c1ccc(CNC(=O)Cn2cnc3c(SC)nc(N)nc32)cc1 the results were HCV inhibitor inconclusive, SARS PLpro yeast -1.5% and HCMV inh -12.4.
Screening O=C(Cc1csc(-c2ccccc2)n1)NCc1ccco1 returned HCV inhibitor 16.7%, Sm TGR block 39.8µM*, SARS PLpro yeast 0.3%, Pf growth 96h 39.8%, Pf growth 48h 23.3% and HCMV inh -13.4.
Screening Nc1ccccc1SCCS(=O)(=O)c1ccc(Cl)cc1 returned HCV inhibitor -0.3%, Sm TGR block 2.7%, SARS PLpro yeast -0.1%, Pf growth 96h -0.2%, Pf growth 48h -2.9% and HCMV inh -4.1.
`Cc1ccccc1Cn1c2ccccc2c2cnn(CC(=O)NCc3ccccn3)c(=O)c21` gave HCV inhibitor -21.8%, Sm TGR block 2.2%, SARS PLpro yeast -3.6%, Pf growth 96h -12.2%, Pf growth 48h inconclusive and HCMV inh 0.4.
`CC(C)(C)NC(=O)c1ccc2c(c1)N(CC(=O)N1CCN(c3ccccc3F)CC1)C(=O)C(C)(C)O2` gave HCV inhibitor -8.1%, Sm TGR block 0.7%, SARS PLpro yeast -5.2%, Pf growth 96h 7.5%[5.75 µM], Pf growth 48h inconclusive and HCMV inh -23.5.
Screening COc1ccc(OC(=O)N2C/C(=C/c3ccccc3)C(=O)/C(=C\c3ccccc3)C2)cc1 returned HCV inhibitor inconclusive and HCMV inh -96.5*.
For COc1cc(C2SCCS2)cc(Br)c1Oc1ncccc1[N+](=O)[O-] the results were HCV inhibitor inconclusive, Sm TGR block 14.2%, SARS PLpro yeast -1.1%, Pf growth 96h inconclusive, Pf growth 48h -0.8% and HCMV inh -6.3.
Cn1nnnc1Sc1ncnc2scc(-c3ccc4c(c3)OCO4)c12 was read as SARS PLpro yeast -2.7% and HCMV inh -86.1*.
